{
  "source": "PubChem BioAssay",
  "note": "Unmarked numbers belong to inactive results. The rule behind the calls is not given here.",
  "data": [
    {"target": "Pantothenate synthetase (Mycobacterium tuberculosis (strain ATCC 25618 / H37Rv)) (UniProt P9WIL5)", "sequence (P9WIL5 whole entry, looked up)": "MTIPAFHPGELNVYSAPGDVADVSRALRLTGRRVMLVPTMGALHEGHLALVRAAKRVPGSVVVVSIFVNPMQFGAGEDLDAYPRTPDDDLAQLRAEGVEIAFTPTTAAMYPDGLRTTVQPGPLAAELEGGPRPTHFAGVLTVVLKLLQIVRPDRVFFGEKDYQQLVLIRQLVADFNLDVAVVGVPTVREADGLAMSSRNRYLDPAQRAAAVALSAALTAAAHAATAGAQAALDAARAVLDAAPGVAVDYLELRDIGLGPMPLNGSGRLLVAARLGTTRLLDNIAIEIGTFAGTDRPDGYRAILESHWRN", "test": "Recombinant Mtb pantothenate synthetase (PanC) inhibitors, coupled enzyme, confirmatory (AID 375);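 note: 0% = full reaction with vehicle and 100% = no enzyme background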", "conditions": "coupled enzyme assay; at 10 µM, hits give high values", "units": {"inhibition": "%"}, "values": [
      {"smiles": "COc1ccc(-c2nnn(CC(=O)c3ccc4c(c3)OCCO4)n2)cc1OC", "inhibition": 0},
      {"smiles": "O=S(=O)(c1ccc(S(=O)(=O)N2CCN3CCCC3C2)cc1)N1CCCC1", "note": "(stereo not given)", "inhibition": 0},
      {"smiles": "COC(=O)COc1nc(C)c(Br)c(OC)n1", "inhibition": 0},
      {"smiles": "O=C(C1CCCO1)N1CCc2ccccc21", "note": "(stereo not given)", "inhibition": 10},
      {"smiles": "CCc1nnc(NC(=O)C2CCN(c3nccc(C)n3)CC2)s1", "inhibition": 8},
      {"smiles": "COC(=O)[C@H](C)NC(=O)Nc1cc(OC)ccc1OC", "inhibition": 0},
      {"smiles": "CC1CC(C)CN(c2ncnc3c2cnn3-c2ccc(Cl)cc2)C1", "note": "(stereo not given)", "inhibition": 1},
      {"smiles": "CCc1cc(=O)oc2c(CN3CCN(C)CC3)c(O)c(Cl)cc12", "inhibition": 5},
      {"smiles": "Cc1cnnc2c1-c1nonc1CC2", "inhibition": 4},
      {"smiles": "COc1ccccc1Nc1nc(N)nc(-c2cc3ccccc3o2)n1", "inhibition": 0},
      {"smiles": "COc1cccc(S(=O)(=O)Nc2ccc(C(=O)N3CCN(C(=O)c4ccco4)CC3)cc2)c1", "inhibition": 0},
      {"smiles": "O=C(Nn1c(C2CC2)nc2ccccc2c1=O)c1ccco1", "inhibition": 0},
      {"smiles": "CCN1CCN(S(=O)(=O)c2ccc(S(=O)(=O)N(CC)Cc3ccccc3)cc2)CC1", "inhibition": 7},
      {"smiles": "CCN1CCN(c2nc3c(c(=O)n(C)c(=O)n3C)n2Cc2cccc3ccccc23)CC1", "inhibition": 0},
      {"smiles": "COc1ccc(-c2nnc(SCC(=O)N3CCOCC3)o2)cc1OC", "inhibition": 0},
      {"smiles": "Cc1sc2nc(SCC(=O)NCc3ccco3)n(CCc3ccccc3)c(=O)c2c1C", "inhibition": 0},
      {"smiles": "CCOc1ccc(C(=O)N2CCN(c3ccccc3)CC2)cc1OCC", "inhibition": 1},
      {"smiles": "CC1(C(=O)CSc2nc3ccccc3s2)CCC(=O)O1", "note": "(stereo not given)", "inhibition": 0},
      {"smiles": "CCOC(=O)N1CCC(Nc2nc3ccccc3n3cnnc23)CC1", "inhibition": 10},
      {"smiles": "c1ccc(CCn2nnnc2CN2CCN(C3CCCC3)CC2)cc1", "inhibition": 2},
      {"smiles": "COc1ccccc1NC(=O)Cn1nnc(-c2ccccc2NC(=O)c2ccco2)n1", "inhibition": 0},
      {"smiles": "Cc1ccc(CN2C(=O)CCC2C(=O)NCCCN2CCC(C)CC2)cc1", "note": "(stereo not given)", "inhibition": 8},
      {"smiles": "Cc1oc2cc3c(C(=O)OCCN(C)C)c(C)oc3cc2c1C(=O)OCCN(C)C", "inhibition": 0},
      {"smiles": "CN1CCCC(OC(=O)c2ccc3c(c2)OCCO3)C1", "note": "(stereo not given)", "inhibition": 0},
      {"smiles": "O=C1c2ccccc2C(Nc2ccc(-c3nc4ccccc4[nH]3)cc2)N1Cc1ccco1", "note": "(stereo not given)", "inhibition": 5},
      {"smiles": "COc1cc(NC(=O)CSCc2cnn(-c3ccccc3)c2-n2cccc2)cc(OC)c1", "inhibition": 6},
      {"smiles": "CCc1[nH]nc2c1C(c1cccc(OC(=O)N3CCOCC3)c1)C(C#N)=C(N)O2", "note": "(stereo not given)", "inhibition": 1},
      {"smiles": "Nc1ccc(Sc2nnnn2-c2ccccc2)c(Cl)c1", "inhibition": 6},
      {"smiles": "COC(=O)c1ccccc1OCC(=O)NC1CCCCC1", "inhibition": 0},
      {"smiles": "Cc1cccc(NC(=O)C2CCCN2C(=O)OCC(C)C)c1C", "note": "(stereo not given)", "inhibition": 0},
      {"smiles": "COc1cccc2c(=O)cc(C)n(CC(=O)Nc3ccc(C)c(C)c3)c12", "inhibition": 0},
      {"smiles": "Cc1onc(-c2ccccc2Cl)c1C(=O)Nc1cccc(-c2cn3cccnc3n2)c1", "inhibition": 7},
      {"smiles": "COc1cc(NS(=O)(=O)c2ccc(Br)s2)cc(OC)c1", "inhibition": 0},
      {"smiles": "COc1ccc(CC(=O)NCc2nnc(SCC(=O)Nc3nccs3)n2-c2ccccc2)cc1", "inhibition": 0},
      {"smiles": "Cc1ccc(S(=O)(=O)NC(=O)NN2CCCCCC2)cc1", "inhibition": 4},
      {"smiles": "COCCCNC(=O)CC1Oc2ccccc2NC1=O", "note": "(stereo not given)", "inhibition": 0},
      {"smiles": "CCOc1ccc(C(=O)Cc2ccc3oc(C(=O)O)cc3c2)c(O)c1", "inhibition": 7},
      {"smiles": "CCOC(=O)C1=C(C)NC(SC(C)=O)=NC1c1ccc(OC(C)=O)c(OC)c1", "note": "(stereo not given)", "inhibition": 4},
      {"smiles": "CCCC1(CCC)NC(=O)NC1=O", "inhibition": 0},
      {"smiles": "COc1ccccc1-c1nc(C(F)(F)F)c(OC)o1", "inhibition": 0}
    ]}
  ]
}
